Reference: PubChem BioAssay (Tox21)
Records with an inconclusive call do not appear. Calls of active or inactive are those of the source. Unless noted, calls come from the whole dose curve; as a rule, active = well fitted curve in the direction sought with a large enough effect in the repeat runs; inconclusive = weak or mixed curves; inactive = no such curve, though single readings can be large; an effect the other way counts as inactive or inconclusive.

What was measured:
[1] = qHTS assay to identify small molecule agonists of the vitamin D receptor (VDR) signaling pathway - cell viability counter screen (AID 743224); note: series mostly up to about 63 µM; % is set by controls: 0 for no effect and ±100 for the full control effect; nearly all actives have a fitted effect of over 50% in size
Summary of the method: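 Luminescence from CellTiter-Glo, read after 30 min at room temperature, reports viability of VDR-bla cells treated with compounds for 16 h at 37C in the wells used for the beta-lactamase FRET read.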

[2] = qHTS assay to identify small molecule antagonists of the vitamin D receptor (VDR) signaling pathway - cell viability counter screen (AID 743225); note: % is set by controls: 0 for no effect and ±100 for the full control effect; nearly all actives have a fitted effect of over 50% in size
Summary of the method: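 Compounds were pinned onto VDR-bla HEK 293T cells together with 1-alpha,25-dihydroxyvitamin D3 at 3 nM final. After 16 h at 37C and 5% CO2 plus the reporter readout, cell viability was measured by CellTiter-Glo luminescence (30 min, room temperature).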

[3] = qHTS assay to identify small molecule agonists of the NFkB signaling pathway (AID 1159509; active = well fitted curve in the direction sought with a large enough effect in the signal ratio in the repeat runs, not every such curve was filed as active; the % refers to the signal ratio; note: series mostly up to about 61 µM; % is set by controls: 0 for no effect and ±100 for the full control effect)
Summary of the method: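 NFkB-bla ME-180 cells carry a beta-lactamase reporter under an NF-kB response element. They were plated overnight, then exposed to compounds for 5 h at 37 C. Read-out is LiveBLAzer FRET after 1.5 hr at room temperature (405 nm excitation; 460/530 nm emission).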

[4] = qHTS assay to identify small molecule agonists of the NFkB signaling pathway - cell viability counter screen (AID 1159515; calls by dose curve; note: series mostly up to about 61 µM; % is set by controls: 0 for no effect and ±100 for the full control effect; nearly all actives have a fitted effect of over 55% in size)
Summary of the method: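 Luminescence from CellTiter-Glo (30 min, room temperature) gives viability, measured in the same wells as the beta-lactamase reporter read. Cells were NFkB-bla ME-180, 2,000 per well, treated 5 hr with compounds.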

[5] = qHTS assay to identify small molecule agonists of the endoplasmic reticulum stress response signaling pathway (AID 1159516; active = well fitted activation curve with a large enough effect in the signal ratio in the repeat runs, not every such curve was filed as active; the % refers to the signal ratio; note: % is set by controls: 0 for no effect and ±100 for the full control effect)
Summary of the method: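 Read-out is beta-lactamase cleavage of a FRET substrate (405 nm excitation; 460 and 530 nm emissions) in ESRE-bla HeLa cells after a 5 hr compound exposure at 37 C. Substrate incubation ran 2 hr at room temperature.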

[6] = qHTS assay to identify small molecule agonists of the endoplasmic reticulum stress response signaling pathway - cell viability counter screen (AID 1159517; calls by dose curve;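 note: HeLa cells carrying an ER stress response element beta-lactamase reporter; series mostly up to about 61 µM; % is set by controls: 0 for no effect and ±100 for the full control effect; nearly all actives have a fitted effect of over 50% in size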)
Summary of the method: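 CellTiter-Glo was added to wells already read for beta-lactamase FRET, and luminescence was recorded 30 min later. Cells: ESRE-bla HeLa, 1,500 per well, compound exposure 5 hr at 37 C.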

[7] = qHTS assay to identify small molecule antagonists of the retinoid-related orphan receptor gamma (ROR-gamma) signaling pathway - cell viability counter screen (AID 1159520); note: % is set by controls: 0 for no effect and ±100 for the full control effect; nearly all actives have a fitted effect of over 50% in size
Summary of the method: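 Tet-on ROR gamma CHO cells (1,000/well) were plated 4 hr, given compounds in DMSO for 2 hr at 37 C, then induced with 1 uM final doxycycline for 16 hr. Viability was read as ATP by CellTiter-Glo luminescence after 30 min.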

[8] = molecular target: Nuclear receptor ROR-gamma (Homo sapiens) (UniProt P51449); test: qHTS assay to identify small molecule antagonists of the retinoid-related orphan receptor gamma (ROR-gamma) signaling pathway (AID 1159521)
Summary of the method: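 Test compounds were applied to Tet-on RORγ CHO cells 2 h ahead of doxycycline hyclate (1 uM final). Luciferase reporter activity was quantified by luminescence after 16 h at 37 C and 5% CO2.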

[9] = qHTS assay to identify small molecule agonists of the AP-1 signaling pathway - cell viability counter screen (AID 1159525; calls by dose curve; note: nearly all actives have a fitted effect of over 55% in size)
Summary of the method: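 ME-180 AP-1-bla, 2500 cells/well, Opti-MEM + 0.5% dialyzed FBS; overnight 37 °C; cpd 15-pt titration, 5 h 37 °C; CellTiter-Glo 30 min RT; luminescence read; normalised to TOAB and DMSO controls.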

[10] = qHTS assay to identify small molecule agonists of the AP-1 signaling pathway (AID 1159526; calls by dose curve; note: % is set by controls: 0 for no effect and ±100 for the full control effect)
[11] = qHTS assay to identify small molecule agonists of the RXR signaling pathway - cell viability counter screen (AID 1159529)
Summary of the method: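 Compounds dissolved in DMSO were pinned onto HEK 293T cells carrying a beta-lactamase reporter under RXR-alpha control and incubated 16 hr. Cytotoxicity was then quantified by CellTiter-Glo luminescence.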

[12] = qHTS assay to identify small molecule antagonists of the retinoid acid receptor (RAR) signaling pathway - cell viability counter screen (AID 1159551); note: % is set by controls: 0 for no effect and ±100 for the full control effect; nearly all actives have a fitted effect of over 35% in size
Summary of the method: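 Luminescent ATP quantitation (CellTiter-Glo) gave cell viability in C3RL4 cells exposed to test chemicals for 6 h at 37 C alongside 1 uM final retinol.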

[13] = qHTS assay to identify small molecule antagonists of the retinoic acid receptor (RAR) signaling pathway (AID 1159552)
Summary of the method: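 Test chemicals and DMSO controls were pin-transferred onto C3RL4 cells a day after seeding; retinol (1 uM final) followed at once. Luminescent reporter output was quantified after 6 hr of co-incubation and 30 min with detection reagent.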

[14] = qHTS assay to identify small molecule agonists of the retinoic acid receptor (RAR) signaling pathway (AID 1159553); note: potency is the fitted concentration of half-maximal effect; for activation: % is set by controls: 0 for no effect and ±100 for the full control effect
Summary of the method: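 Luminescence from a RARE-driven luciferase reporter in C3RL4 cells served as the read-out, measured after 30 min with detection reagent at room temperature. Compounds in DMSO were applied for 6 hr at 37 C following overnight seeding.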

CC(C(=O)O)c1ccc(/C=C2\CCCCC2=O)cc1 (configuration not stated)
active: Potency [14] 15 µM
inactive: outcome [1] | outcome [2] | outcome [3] | outcome [4] | outcome [5] | outcome [6] | Potency [7] | Potency [8] | outcome [9] | Potency [10] | Potency [11] | outcome [12] | outcome [13]

CCOc1ccccc1O
inactive: outcome [1] | outcome [2] | outcome [3] | outcome [4] | outcome [5] | outcome [6] | Potency [7] | Potency [8] | outcome [9] | Potency [10] | Potency [11] | outcome [12] | outcome [13] | Potency [14]

COc1ccc(/C=C/S(=O)(=O)NC(=O)c2ccc(C)cc2Cl)cc1
inactive: outcome [1] | outcome [2] | outcome [3] | outcome [4] | outcome [5] | outcome [6] | Potency [7] | Potency [8] | outcome [9] | Potency [10] | Potency [11] | outcome [12] | outcome [13] | Potency [14]

CCCC(=O)OCCC(C)C
inactive: outcome [1] | outcome [2] | outcome [3] | outcome [4] | outcome [5] | outcome [6] | Potency [7] | Potency [8] | outcome [9] | Potency [10] | Potency [11] | outcome [12] | outcome [13] | Potency [14]

Oc1ccc(Oc2ccccc2)cc1
inactive: outcome [1] | outcome [2] | outcome [3] | outcome [4] | outcome [5] | outcome [6] | Potency [7] | Potency [8] | outcome [9] | Potency [10] | Potency [11] | outcome [12] | outcome [13]

O=[N+]([O-])c1ccccc1CCO
inactive: outcome [1] | outcome [2] | outcome [3] | outcome [4] | outcome [5] | outcome [6] | Potency [7] | Potency [8] | outcome [9] | Potency [10] | Potency [11] | outcome [12] | outcome [13] | Potency [14]

CC(=O)Nc1ccn(C2COC(COC(=O)c3ccccc3)O2)c(=O)n1 (configuration not stated)
inactive: outcome [1] | outcome [2] | outcome [3] | outcome [4] | outcome [5] | outcome [6] | Potency [7] | Potency [8] | outcome [9] | Potency [10] | Potency [11] | outcome [12] | outcome [13] | Potency [14]

COC(=O)c1cc(Cl)ccc1[N+](=O)[O-]
inactive: outcome [1] | outcome [2] | outcome [3] | outcome [4] | outcome [5] | outcome [6] | Potency [7] | Potency [8] | outcome [9] | Potency [10] | Potency [11] | outcome [12] | outcome [13] | Potency [14]

OCC(O)c1ccccc1 (configuration not stated)
inactive: outcome [1] | outcome [3] | outcome [4] | outcome [5] | outcome [6] | Potency [7] | Potency [8] | outcome [9] | Potency [10] | Potency [11] | outcome [12] | outcome [13] | Potency [14]

O=C1c2ccccc2C(=O)C1c1ccc2cc(S(=O)(=O)O)cc(S(=O)(=O)O)c2n1
inactive: outcome [1] | outcome [2] | outcome [3] | outcome [4] | outcome [5] | outcome [6] | Potency [7] | Potency [8] | outcome [9] | Potency [10] | Potency [11] | outcome [12] | outcome [13]

CCCCCCCCCCCCCCCCCCCl
inactive: activity change, negative = cytotoxicity [1] 6.04% [at 5.95 µM] | viability change, negative = cytotoxic [2] -10.5% [at 6.95 µM] | activation [3] -0.691% [at 6.95 µM] | activity, negative = cytotoxic [4] -1.14% [at 6.95 µM] | activation [5] -3.96% [at 6.95 µM] | activity change, negative = cytotoxicity [6] 2.96% [at 6.95 µM] | activity, negative = cytotoxicity [7] -1.61% [at 8.39 µM] | activity change, negative = inhibition [8] 0.775% [at 8.39 µM] | viability change, negative = cytotoxic [9] 1.66% [at 6.97 µM] | activation [10] -4.53% [at 6.97 µM] | activity change, negative = cytotoxicity [11] 3.39% [at 6.97 µM] | activity change, negative = cytotoxicity [12] -1.45% [at 8.39 µM] | activity, negative = inhibition [13] -19.9% [at 8.39 µM] | activation [14] -0.984% [at 8.36 µM]

O=C(N[C@@H](Cc1ccccc1)[C@@H](O)C(=O)N1C[C@@H](O)[C@@H](O)C1)c1cc2cc(Cl)ccc2[nH]1
inactive: outcome [1] | outcome [2] | outcome [3] | outcome [4] | outcome [5] | outcome [6] | Potency [7] | Potency [8] | outcome [9] | Potency [10] | Potency [11] | outcome [12] | outcome [13]

Cc1ccc(NC(=O)c2ccc(CN3CCN(C)CC3)cc2)cc1Nc1nccc(-c2cccnc2)n1
inactive: outcome [3] | outcome [4] | outcome [5] | outcome [6] | Potency [7] | Potency [8] | outcome [9] | Potency [10] | Potency [11] | outcome [12]

O=C(c1ccc(Cl)cc1)c1ccc(Cl)cc1
inactive: outcome [1] | outcome [2] | outcome [3] | outcome [4] | outcome [5] | outcome [6] | Potency [7] | Potency [8] | outcome [9] | Potency [10] | Potency [11] | outcome [12] | outcome [13] | Potency [14]

CCCCOc1ccc(N)cc1
inactive: outcome [1] | outcome [2] | outcome [3] | outcome [4] | outcome [5] | outcome [6] | Potency [7] | Potency [8] | outcome [9] | Potency [10] | Potency [11] | outcome [12] | outcome [13]

CC(=O)CC/C=C(\C)CC/C=C(\C)CC/C=C(\C)CCC=C(C)C
inactive: outcome [1] | outcome [2] | outcome [3] | outcome [4] | outcome [5] | outcome [6] | Potency [7] | Potency [8] | outcome [9] | Potency [10] | Potency [11] | outcome [12] | outcome [13] | Potency [14]

CC(C)(C)N
inactive: outcome [1] | outcome [2] | outcome [3] | outcome [4] | outcome [5] | outcome [6] | Potency [7] | Potency [8] | outcome [9] | Potency [10] | Potency [11] | outcome [12] | outcome [13]

O=C(O)c1cc(C(=O)O)cc([N+](=O)[O-])c1
inactive: outcome [1] | outcome [2] | outcome [3] | outcome [4] | outcome [5] | outcome [6] | Potency [7] | Potency [8] | outcome [9] | Potency [10] | Potency [11] | outcome [12] | outcome [13] | Potency [14]
